Experimental data: PubChem BioAssay AID1159580 (chemical genetic matrix, 2015)
Where “and” joins values, the source holds several entries; their conditions need not be identical. Equal values may be shown once. Hit rate of the full screen: of about 5,500 compounds, about 2,000 (36%) were called active. Another 18% or so got no clear call; they are omitted. Rule as the data show it: active = normalized growth mostly below about 0.91 (no sharp cut-off); inconclusive = no clear call, values can overlap the other calls; inactive = mostly above about 0.92. Some of the results follow.

Experiment: chemical genetic growth profiling, strain panel (AID 1159580);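 also: tested at 20 µM; growth read once vehicle control cultures reached saturation at 30 °C; 1 = growth at the plate median or of vehicle wells; lower values mean less growth of the strain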
Details: growth OD

Measured: normalized growth

O=C1N=C(O)CN1/N=C\c1ccc(-c2ccc([N+](=O)[O-])cc2)o1
inactive: S. cerevisiae deletion strains, locus YJR075W, strain HOC1, active compounds read low 1.03 and 0.99 | S. cerevisiae deletion strains, locus YKL009W, strain mrt4, active compounds read low 1.04 | S. cerevisiae deletion strains, locus YKL068W, active compounds read low 1.03 | S. cerevisiae deletion strains, locus YKL085W, strain MDH1 (second series), active compounds read low 1.02 | S. cerevisiae deletion strains, locus YKL085W, strain MDH1, active compounds read low 1.02 | S. cerevisiae deletion strains, locus YKL160W, strain elf1, active compounds read low 0.994 | S. cerevisiae deletion strains, locus YKL190W, strain CNB1, active compounds read low 1.02 | S. cerevisiae deletion strains, locus YKR001C, strain vps1, active compounds read low 1.03 | S. cerevisiae deletion strains, locus YKR026C, strain gcn3, active compounds read low 0.99 | S. cerevisiae deletion strains, locus YKR091W, strain srl3, active compounds read low 0.98 | S. cerevisiae deletion strains, locus YLL001W, strain dnm1, active compounds read low 1 | S. cerevisiae deletion strains, locus YLL026W, active compounds read low 0.997 | S. cerevisiae deletion strains, locus YLL041C, strain sdh2, active compounds read low 0.97 | S. cerevisiae deletion strains, locus YLR027C, strain aat2, active compounds read low 0.988 | S. cerevisiae deletion strains, locus YLR039C, strain RIC1, active compounds read low 1.05 | S. cerevisiae deletion strains, locus YLR058C, strain SHM2, active compounds read low 1.02 | S. cerevisiae deletion strains, locus YLR102C, strain apc9, active compounds read low 1.03 | S. cerevisiae deletion strains, locus YLR113W, strain HOG1, active compounds read low 1.02 | S. cerevisiae deletion strains, locus YLR221C, strain rsa3, active compounds read low 0.994 | S. cerevisiae deletion strains, locus YLR258W, strain gsy2, active compounds read low 0.994 | S. cerevisiae deletion strains, locus YLR262C, strain YPT6 (second series), active compounds read low 0.933 | S. cerevisiae deletion strains, locus YLR262C, strain YPT6, active compounds read low 1.05 | S. cerevisiae deletion strains, locus YLR268W, strain sec22, active compounds read low 1.01 | S. cerevisiae deletion strains, locus YLR320W, strain mms22, active compounds read low 0.966 | S. cerevisiae deletion strains, locus YLR330W, strain CHS5, active compounds read low 1.02 | S. cerevisiae deletion strains, locus YLR342W, strain FKS1 (second series), active compounds read low 1 | S. cerevisiae deletion strains, locus YLR342W, strain FKS1, active compounds read low 0.986 | S. cerevisiae deletion strains, locus YLR357W, strain rsc2, active compounds read low 0.931 | S. cerevisiae deletion strains, locus YLR370C, strain arc18, active compounds read low 0.985 | S. cerevisiae deletion strains, locus YLR371W, strain rom2, active compounds read low 1.02 | S. cerevisiae deletion strains, locus YLR384C, strain iki3, active compounds read low 0.974 | S. cerevisiae deletion strains, locus YLR418C, strain cdc73, active compounds read low 1.02 | S. cerevisiae deletion strains, locus YML016C, strain PPZ1, active compounds read low 1.02 | S. cerevisiae deletion strains, locus YML032C, strain rad52, active compounds read low 1.03 | S. cerevisiae deletion strains, locus YML120C, strain ndi1, active compounds read low 0.988 | S. cerevisiae deletion strains, locus YML124C, strain tub3, active compounds read low 1.03 | S. cerevisiae deletion strains, locus YMR058W, strain fet3, active compounds read low 0.972 | S. cerevisiae deletion strains, locus YMR078C, strain ctf18, active compounds read low 1.04 | S. cerevisiae deletion strains, locus YMR125W, strain sto1, active compounds read low 0.974 | S. cerevisiae deletion strains, locus YMR129W, active compounds read low 0.98 | S. cerevisiae deletion strains, locus YMR205C, strain PFK2, active compounds read low 0.996 | S. cerevisiae deletion strains, locus YMR223W, strain ubp8, active compounds read low 1.02 | S. cerevisiae deletion strains, locus YMR231W, strain pep5, active compounds read low 0.993 | S. cerevisiae deletion strains, locus YMR263W, strain SAP30, active compounds read low 1.02 and 0.999 | S. cerevisiae deletion strains, locus YMR307W, strain GAS1, active compounds read low 1.05 | S. cerevisiae deletion strains, locus YNL067W, strain RPL9B, active compounds read low 1.02 | S. cerevisiae deletion strains, locus YNL071W, strain lat1, active compounds read low 0.978 | S. cerevisiae deletion strains, locus YNL128W, strain TEP1, active compounds read low 1.04 and 1.01 | S. cerevisiae deletion strains, locus YNL153C, strain GIM3, active compounds read low 1.01 and 1.03 | S. cerevisiae deletion strains, locus YNL175C, strain NOP13, active compounds read low 1.01 | S. cerevisiae deletion strains, locus YNL183C, strain NPR1, active compounds read low 0.96 | S. cerevisiae deletion strains, locus YNL197C, strain WHI3, active compounds read low 1.03 | S. cerevisiae deletion strains, locus YNL209W, strain ssb2, active compounds read low 0.979 | S. cerevisiae deletion strains, locus YNL224C, strain SQS1, active compounds read low 0.998 | S. cerevisiae deletion strains, locus YNL233W, strain BNI4, active compounds read low 1.01 | S. cerevisiae deletion strains, locus YNL248C, strain rpa49, active compounds read low 0.974 | S. cerevisiae deletion strains, locus YNL250W, strain rad50, active compounds read low 1.06 | S. cerevisiae deletion strains, locus YNL271C, strain bni1, active compounds read low 1.02 | S. cerevisiae deletion strains, locus YNL298W, strain CLA4, active compounds read low 1.05 | S. cerevisiae deletion strains, locus YNL307C, strain MCK1, active compounds read low 1.02 | S. cerevisiae deletion strains, locus YNL322C, strain KRE1 (second series), active compounds read low 0.976 | S. cerevisiae deletion strains, locus YNL322C, strain KRE1, active compounds read low 1.03 and 0.967 | S. cerevisiae deletion strains, locus YNR049C, strain mso1, active compounds read low 0.988 | S. cerevisiae deletion strains, locus YNR052C, strain pop2, active compounds read low 1.03 | S. cerevisiae deletion strains, locus YOL006C, strain TOP1, active compounds read low 1.02 | S. cerevisiae deletion strains, locus YOL012C, strain htz1 0.991 | S. cerevisiae deletion strains, locus YOL147C, strain pex11, active compounds read low 1.03 | S. cerevisiae deletion strains, locus YOR001W, strain rrp6, active compounds read low 1.02 | S. cerevisiae deletion strains, locus YOR061W, strain CKA2, active compounds read low 1.02 | S. cerevisiae deletion strains, locus YOR069W, strain VPS5, active compounds read low 1.01 | S. cerevisiae deletion strains, locus YOR070C, strain gyp1, active compounds read low 0.996 | S. cerevisiae deletion strains, locus YOR080W, strain dia2, active compounds read low 0.989 | S. cerevisiae deletion strains, locus YOR083W, strain WHI5 (second series), active compounds read low 1.03 | S. cerevisiae deletion strains, locus YOR083W, strain WHI5, active compounds read low 0.977 | S. cerevisiae deletion strains, locus YOR106W, strain vam3, active compounds read low 0.972 | S. cerevisiae deletion strains, locus YOR136W, strain idh2, active compounds read low 1.03 | S. cerevisiae deletion strains, locus YOR144C, strain elg1, active compounds read low 1.03 | S. cerevisiae deletion strains, locus YOR184W, strain ser1, active compounds read low 1.04 | S. cerevisiae deletion strains, locus YOR231W, strain MKK1, active compounds read low 1.03 | S. cerevisiae deletion strains, locus YOR265W, strain rbl2, active compounds read low 0.986 | S. cerevisiae deletion strains, locus YOR270C, strain vph1, active compounds read low 0.911 | S. cerevisiae deletion strains, locus YOR290C, strain snf2, active compounds read low 0.961 | S. cerevisiae deletion strains, locus YOR316C, strain cot1, active compounds read low 1.02 | S. cerevisiae deletion strains, locus YPL051W, strain arl3, active compounds read low 0.999 | S. cerevisiae deletion strains, locus YPL055C, strain LGE1, active compounds read low 1.02 | S. cerevisiae deletion strains, locus YPL078C, strain atp4, active compounds read low 0.973 | S. cerevisiae deletion strains, locus YPL106C, strain sse1, active compounds read low 0.981 | S. cerevisiae deletion strains, locus YPL240C, strain hsp82, active compounds read low 0.993 | S. cerevisiae deletion strains, locus YPL241C, strain CIN2, active compounds read low 1.02 and 1 | S. cerevisiae deletion strains, locus YPL256C, strain CLN2, active compounds read low 1 | S. cerevisiae deletion strains, locus YPR119W, strain clb2, active compounds read low 1.02 | S. cerevisiae deletion strains, locus YPR141C, strain kar3, active compounds read low 1.04 | S. cerevisiae deletion strains, locus YPR163C, strain tif3, active compounds read low 1.03 | S. cerevisiae deletion strains, locus YPR167C, strain met16, active compounds read low 1.04 | S. cerevisiae deletion strains, strain wtn01, active compounds read low 1.03 | S. cerevisiae strains, strain wild type, active compounds read low 1.02
